Experimental data from PubChem BioAssay (Tox21).
Results filed as inconclusive are left out. The source made the active and inactive calls. Unless noted, the call rests on the fitted dose curve; in most records, active means well fitted curve in the direction sought with a large enough effect in the repeat runs; inconclusive means weak or mixed curves; inactive means no such curve, though single readings can be large; an effect the other way counts as inactive or inconclusive.

Assays:
[1] = qHTS assay to identify small molecule antagonists of the glucocorticoid receptor (GR) signaling pathway - cell viability counter screen (AID 720693); further: nearly all actives have a fitted effect of over 55% in size
[2] = qHTS assay for identifying genotoxic compounds that show differential cytotoxicity against isogenic chicken DT40 cell lines with known DNA damage response pathways - Rev3 mutant cell line (AID 743014); further: nearly all actives have a fitted effect of over 55% in size; further: potency means the concentration at half of the fitted maximal effect
[3] = qHTS assay for identifying genotoxic compounds that show differential cytotoxicity against isogenic chicken DT40 cell lines with known DNA damage response pathways - Rad54/Ku70 mutant cell line (AID 743015); further: nearly all actives have a fitted effect of over 60% in size; further: potency means the concentration at half of the fitted maximal effect
[4] = qHTS assay to identify small molecule antagonists of the androgen receptor (AR) signaling pathway - cell viability counter screen (AID 743033; further: nearly all actives have a fitted effect of over 45% in size)
[5] = qHTS assay to identify small molecule antagonists of the androgen receptor (AR) signaling pathway using the MDA cell line - cell viability counter screen (AID 743041; further: nearly all actives have a fitted effect of over 45% in size)
Method in brief: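 MDA-kb2 AR-luc cells (MMTV-luciferase, AR/GR responsive) treated with compounds plus R1881 agonist for 16 h at 37C. CellTiter-Fluor added at 15.5 h; fluorescence read after 30 min in the same wells.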

[6] = qHTS assay to identify small molecule antagonists of the thyroid receptor (TR) signaling pathway (AID 743065); further: nearly all actives have a fitted effect of over 55% in size; further: potency means the concentration at half of the fitted maximal effect
Method in brief: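 GH3.TRE-Luc rat pituitary cells (two TREs driving luciferase) were dosed with compound, then stimulated with 1 nM T3 (final) for 23.5 h at 37 C. ONE-Glo luminescence was the read-out, with CellTiter-Fluor fluorescence as the cytotoxicity counter-screen.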

[7] = tested on: thyroid hormone receptor (rat, GH3 cells); experiment: qHTS assay to identify small molecule agonists of the thyroid receptor (TR) signaling pathway (AID 743066; calls by dose curve)
[8] = qHTS assay to identify small molecule antagonists of the estrogen receptor alpha (ER-alpha) signaling pathway - cell viability counter screen (AID 743074; calls by dose curve;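 further: HEK293 cells carrying ER-alpha-UAS-bla reporter stimulated with 17beta-estradiol; nearly all actives have a fitted effect of over 45% in size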)
[9] = qHTS assay to identify small molecule antagonists of the estrogen receptor alpha (ER-alpha) signaling pathway using the BG1 cell line - cell viability counter screen (AID 743081);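 further: compound given together with 17beta-estradiol as the ER stimulus; series mostly up to about 70 µM; nearly all actives have a fitted effect of over 45% in size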
Aromatase (Homo sapiens) = Aromatase (Homo sapiens) (UniProt P11511); experiment: qHTS assay to identify aromatase inhibitors (AID 743083); further: series mostly up to about 70 µM; nearly all actives have a fitted effect of over 55% in size
[10] = qHTS assay to identify aromatase inhibitors - cell viability counter screen (AID 743084)
[11] = target: Androgen receptor (Homo sapiens) (UniProt P10275); experiment: qHTS assay to identify small molecule antagonists of the androgen receptor (AR) signaling pathway (AID 743035; active means well fitted inhibition curve with a large enough effect in the signal ratio in the repeat runs, not every such curve was filed as active; the % refers to the signal ratio)
Method in brief: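 Using qHTS, AR-UAS-bla GripTite HEK293 cells received compound, then R1881, and were cultured 16 h at 37C/5% CO2 before a 2 h room-temperature LiveBLAzer B/G FRET substrate step and fluorescence measurement.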

[12] = target: Androgen receptor (Homo sapiens) (UniProt P10275); experiment: qHTS assay to identify small molecule agonists of the androgen receptor (AR) signaling pathway (AID 743036; active means well fitted activation curve with a large enough effect in the signal ratio in the repeat runs, with a control signal flat, not every such curve was filed as active; the % refers to the signal ratio)
Method in brief: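 AR-UAS-bla HEK293 cells, plated 4 h before dosing, were treated with compound for 16 h at 37C. beta-Lactamase reporter read after 2 h with LiveBLAzer B/G FRET substrate at room temperature.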

[13] = target: Androgen receptor (Homo sapiens) (UniProt P10275); experiment: qHTS assay to identify small molecule antagonists of the androgen receptor (AR) signaling pathway using the MDA cell line (AID 743042; further: nearly all actives have a fitted effect of over 55% in size)
Method in brief: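 MDA-kb2 breast carcinoma cells carrying MMTV-luciferase (AR/GR responsive) were co-treated with compounds and the agonist R1881 for 16 h at 37C. Inhibition read as ONE-Glo luminescence; CellTiter-Fluor fluorescence measured in parallel for cytotoxicity.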

[14] = target: Estrogen receptor (Homo sapiens) (UniProt P03372); experiment: qHTS assay to identify small molecule antagonists of the estrogen receptor alpha (ER-alpha) signaling pathway (AID 743069; active means well fitted curve in the direction sought with a large enough effect in the signal ratio in the repeat runs, not every such curve was filed as active; the % refers to the signal ratio)
Method in brief: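 HEK293 ER-alpha-UAS-bla GripTite cells, held overnight in 2% charcoal-stripped FBS, 5,000 cells/well, preincubated 4 h, then compound plus 17beta-estradiol for 18 h at 37C. Beta-lactamase read by LiveBLAzer B/G FRET substrate, 2 h at room temperature.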

[15] = target: Estrogen receptor (Homo sapiens) (UniProt P03372); experiment: qHTS assay to identify small molecule agonists of the estrogen receptor alpha (ER-alpha) signaling pathway (AID 743075; calls by dose curve)
[16] = qHTS assay to identify small molecule antagonists of the estrogen receptor alpha (ER-alpha) signaling pathway using the BG1 cell line (AID 743080; calls by dose curve;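 further: BG1 cells stimulated with 17beta-estradiol alongside compound; series mostly up to about 70 µM; nearly all actives have a fitted effect of over 25% in size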)
Method in brief: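 BG1Luc4E2, endogenous ER-alpha, 4xERE-luc; 5 d charcoal-stripped FBS, phenol red free; 24 h plating; cpd + 17beta-estradiol 21.5 h, 37 C/5% CO2; CellTiter-Fluor viability 30 min, then ONE-Glo luciferase 30 min RT.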

[17] = target: Estrogen receptor (Homo sapiens) (UniProt P03372); experiment: qHTS assay to identify small molecule agonists of the estrogen receptor alpha (ER-alpha) signaling pathway using the BG1 cell line (AID 743079); further: nearly all actives have a fitted effect of over 20% in size
[18] = qHTS assay to identify small molecule antagonists of the thyroid receptor (TR) signaling pathway - cell viability counter screen (AID 743064); further: nearly all actives have a fitted effect of over 50% in size
Method in brief: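 GH3.TRE-Luc rat pituitary cells dosed after 4 hr plating, co-stimulated with T3 at 1 nM final, incubated 23.5 h at 37 C. Viability measured in the same wells by CellTiter-Fluor fluorescence after 30 min further at 37 C.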

[19] = qHTS assay for identifying genotoxic compounds that show differential cytotoxicity against isogenic chicken DT40 cell lines with known DNA damage response pathways - wild type cell line (AID 743012); further: nearly all actives have a fitted effect of over 60% in size; further: potency means the concentration at half of the fitted maximal effect
Method in brief: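 Using parental DT40 (300 cells/well), compounds delivered in DMSO incubate 40 h at 37 C/5% CO2. CellTiter-Glo reagent then stands 30 min at room temperature, and luminescence gives cell viability.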

Measured: Potency

Chain of Androgen receptor (Homo sapiens) (P10275 whole entry, looked up): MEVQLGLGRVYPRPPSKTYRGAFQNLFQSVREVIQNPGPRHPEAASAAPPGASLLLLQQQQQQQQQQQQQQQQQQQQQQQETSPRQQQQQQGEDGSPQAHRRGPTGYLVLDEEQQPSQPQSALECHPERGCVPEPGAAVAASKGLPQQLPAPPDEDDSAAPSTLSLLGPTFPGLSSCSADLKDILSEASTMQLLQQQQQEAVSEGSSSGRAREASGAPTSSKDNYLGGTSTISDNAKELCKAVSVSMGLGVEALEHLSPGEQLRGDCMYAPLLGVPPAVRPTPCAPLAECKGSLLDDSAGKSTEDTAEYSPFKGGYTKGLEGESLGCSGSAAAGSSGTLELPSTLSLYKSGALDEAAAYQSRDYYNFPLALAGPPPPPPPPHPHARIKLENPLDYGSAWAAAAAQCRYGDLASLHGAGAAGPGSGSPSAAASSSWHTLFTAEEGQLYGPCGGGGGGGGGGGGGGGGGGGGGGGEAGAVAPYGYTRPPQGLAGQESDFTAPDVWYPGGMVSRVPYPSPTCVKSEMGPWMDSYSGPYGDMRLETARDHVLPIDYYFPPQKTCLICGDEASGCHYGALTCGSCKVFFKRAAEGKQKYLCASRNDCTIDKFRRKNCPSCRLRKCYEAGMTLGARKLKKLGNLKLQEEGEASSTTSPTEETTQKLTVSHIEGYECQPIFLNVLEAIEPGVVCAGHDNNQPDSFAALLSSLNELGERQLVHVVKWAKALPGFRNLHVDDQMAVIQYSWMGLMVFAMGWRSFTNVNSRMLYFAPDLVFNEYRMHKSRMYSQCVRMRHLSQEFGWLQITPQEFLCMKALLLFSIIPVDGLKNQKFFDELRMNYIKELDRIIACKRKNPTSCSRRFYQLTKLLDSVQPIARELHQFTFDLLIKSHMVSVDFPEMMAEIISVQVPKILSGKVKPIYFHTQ
Chain of Aromatase (Homo sapiens) (P11511 whole entry, looked up): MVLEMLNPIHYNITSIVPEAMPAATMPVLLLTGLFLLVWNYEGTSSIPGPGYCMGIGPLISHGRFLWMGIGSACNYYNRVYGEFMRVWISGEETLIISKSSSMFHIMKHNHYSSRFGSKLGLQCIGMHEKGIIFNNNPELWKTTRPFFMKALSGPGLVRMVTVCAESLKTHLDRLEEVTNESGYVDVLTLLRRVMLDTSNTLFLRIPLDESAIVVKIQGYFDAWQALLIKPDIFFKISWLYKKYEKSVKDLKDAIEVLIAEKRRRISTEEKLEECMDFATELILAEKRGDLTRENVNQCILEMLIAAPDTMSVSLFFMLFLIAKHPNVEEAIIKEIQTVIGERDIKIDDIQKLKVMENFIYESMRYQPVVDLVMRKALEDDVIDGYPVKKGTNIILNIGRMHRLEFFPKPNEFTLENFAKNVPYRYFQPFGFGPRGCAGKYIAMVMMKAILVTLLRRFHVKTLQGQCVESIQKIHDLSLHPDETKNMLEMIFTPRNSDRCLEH
Chain of Estrogen receptor (Homo sapiens) (P03372 whole entry, looked up): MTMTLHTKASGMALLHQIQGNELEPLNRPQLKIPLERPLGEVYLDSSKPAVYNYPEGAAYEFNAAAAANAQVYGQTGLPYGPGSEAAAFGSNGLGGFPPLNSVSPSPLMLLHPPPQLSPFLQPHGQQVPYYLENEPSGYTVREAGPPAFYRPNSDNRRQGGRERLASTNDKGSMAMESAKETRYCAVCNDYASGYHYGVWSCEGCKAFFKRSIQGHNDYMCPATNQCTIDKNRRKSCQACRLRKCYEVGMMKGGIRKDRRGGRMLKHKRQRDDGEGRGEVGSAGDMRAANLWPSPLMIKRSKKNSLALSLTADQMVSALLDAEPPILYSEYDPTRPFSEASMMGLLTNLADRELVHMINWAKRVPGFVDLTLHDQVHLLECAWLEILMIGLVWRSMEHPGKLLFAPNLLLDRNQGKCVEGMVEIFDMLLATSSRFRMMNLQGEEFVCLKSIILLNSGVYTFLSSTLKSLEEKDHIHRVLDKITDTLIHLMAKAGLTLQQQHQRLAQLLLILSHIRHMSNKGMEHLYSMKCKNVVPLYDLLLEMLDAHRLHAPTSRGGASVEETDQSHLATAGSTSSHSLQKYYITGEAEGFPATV

CCCCCC1CCCC(=O)O1 (stereo not drawn)
inactive: [1] | [2] | [3] | [4] | [5] | [6] | [7] | [8] | [9] | Aromatase (Homo sapiens) | [10]

CC(=O)OC(C(=O)c1ccccc1)c1ccccc1 (stereo not drawn)
not listed: [3] | [17] | [18] | [19]
inactive: all other assays above

O=C1OC(=O)c2cc(Oc3ccc4c(c3)C(=O)OC4=O)ccc21
not listed: [3] | [5] | [16] | [18] | [19]
inactive: all other assays above

CC(Cl)COP(=O)(OCC(C)Cl)OCC(C)Cl (stereo not drawn)
active: [2] 54.2 µM
not listed: [3] | [6] | [11] | [12] | [13] | [16] | [19]
inactive: all other assays above

O=C(O)c1c(Cl)ccc(Cl)c1Cl
not listed: [7] | [11] | [12] | [13] | [16] | [19]
inactive: all other assays above

CCC(C)(C)C1CCC(=O)CC1
not listed: [2] | [6] | [17] | [19]
inactive: all other assays above

CCCCCCCCC(=O)OCC
not listed: [5] | [6] | [11] | [12] | [13] | [18] | [19]
inactive: all other assays above

COCC(=O)Nc1c(I)c(C(=O)NCC(O)CO)c(I)c(C(=O)N(C)CC(O)CO)c1I (stereo not drawn)
not listed: [3] | [16] | [19]
inactive: all other assays above

COC(/C=C(\C)CCC=C(C)C)OC
not listed: [5] | [11] | [12] | [13] | [19]
inactive: all other assays above

COc1cc2c3cc1Oc1cc(ccc1O)C[C@@H]1c4c(cc(OC)c(O)c4Oc4ccc(cc4)C[C@@H]3N(C)CC2)CC[N+]1(C)C
inactive: [1] | [2] | [4] | [5] | [18] | [6] | [7] | [8] | [9] | Aromatase (Homo sapiens) | [10]

C[C@H](CCC(=O)O)[C@H]1CC[C@H]2[C@@H]3[C@H](O)C[C@@H]4C[C@H](O)CC[C@]4(C)[C@H]3C[C@H](O)[C@]12C
not listed: [11] | [12] | [13] | [16] | [19]
inactive: all other assays above

CC(C)(C)NCCO
not listed: [2] | [11] | [12] | [13] | [19]
inactive: all other assays above

Oc1ccccc1Cc1ccccc1O
inactive: [1] | [2] | [4] | [5] | [18] | [7] | [17] | [16] | [9] | Aromatase (Homo sapiens) | [10]

CC(=O)OC(C)c1ccccc1 (stereo not drawn)
not listed: [2] | [11] | [12] | [13] | [19]
inactive: all other assays above

CCCCOC(=O)C(C)OC(=O)CCC (stereo not drawn)
not listed: [2] | [11] | [12] | [13] | [16] | [19]
inactive: all other assays above

O=C1NC2NC(=O)NC2N1 (stereo not drawn)
not listed: [11] | [12] | [13] | [14] | [15] | [16] | [17] | [19]
inactive: all other assays above

CO/N=C(/C(=O)N[C@@H]1C(=O)N2C(C(=O)O)=C(Cn3nnc(C)n3)CS[C@H]12)c1csc(N)n1
inactive: [1] | [2] | [3] | [4] | [5] | [18] | [7] | [9]

C[Si]1(C)N[Si](C)(C)N[Si](C)(C)N1
not listed: [2] | [11] | [12] | [13] | [16] | [19]
inactive: all other assays above

C=CCOc1cc(Cl)ccc1C(=O)NCCN(CC)CC
inactive: [1] | [4] | [5] | [7] | [8] | [9] | Aromatase (Homo sapiens) | [10]
active: [2] 29.8 µM | [6] 13.3 µM

CC(=O)OCCCc1ccccc1
not listed: [11] | [12] | [13] | [14] | [15] | [16] | [17] | [19]
inactive: all other assays above

CCN(Cc1cccc(S(=O)(=O)O)c1)c1ccccc1
not listed: [2] | [3] | [11] | [12] | [13] | [19]
inactive: all other assays above

NS(=O)(=O)c1cc2c(cc1Cl)NC(CC1CCCC1)NS2(=O)=O (stereo not drawn)
inactive: [1] | [4] | [5] | [18] | [6] | [7] | [8] | [9] | Aromatase (Homo sapiens) | [10]

COc1cccc2sc(N)nc12
not listed: [1] | [11] | [12]
inactive: all other assays above

C[C@@H]1C[C@H]2[C@@H]3C[C@H](F)C4=CC(=O)C=C[C@]4(C)[C@@]3(F)[C@@H](O)C[C@]2(C)[C@@]1(O)C(=O)CO
inactive: [1] | [5] | [18] | [6] | [7] | [8] | [9] | Aromatase (Homo sapiens) | [10]

O=c1[nH]c(=O)c2[nH]c(=O)[nH]c2[nH]1
not listed: [1] | [11] | [12] | [13]
inactive: all other assays above

CN(C1CCCCC1)S(=O)(=O)c1ccccc1N
active: [3] 54.5 µM
inactive: [1] | [5] | [18] | [7] | [8] | [9] | Aromatase (Homo sapiens) | [10]

CC(C)COC(=O)CC(C(=O)OCC(C)C)S(=O)(=O)O (stereo not drawn)
not listed: [1] | [11] | [12] | [13]
inactive: all other assays above

Cc1cccc(Nc2ccncc2S(=O)(=O)NC(=O)NC(C)C)c1
not listed: [1] | [11] | [12] | [13]
inactive: all other assays above

Cc1nc(C)nc(N2C[C@@H](C)N(c3ccnc([C@@H](C)O)n3)[C@@H](C)C2)n1
not listed: [2] | [3] | [11] | [12] | [13] | [19]
inactive: all other assays above

OC(CCN1CCCCC1)(c1ccccc1)c1ccccc1
active: [19] 13.3 µM | [2] 23.7 µM | [3] 21.1 µM
not listed: [1] | [5] | [6] | [9] | [18]
inactive: all other assays above

CCOC(=O)CCCCCCCCC(=O)OCC
not listed: [2] | [3] | [6] | [11] | [12] | [13] | [17] | [19]
inactive: all other assays above

O=c1[nH]c(=O)c2ccccc2o1
not listed: [1] | [11] | [12] | [14] | [15] | [16] | [17]
inactive: all other assays above

CC(CC(=O)O)CC(C)(C)C (stereo not drawn)
not listed: [1] | [10] | [11] | [12] | [13] | [16]
inactive: all other assays above

Nc1ccc(/C=C/c2ccc(N)cc2S(=O)(=O)O)c(S(=O)(=O)O)c1
not listed: [2] | [3] | [11] | [12] | [13] | [19]
inactive: all other assays above

NS(=O)(=O)c1cc2c(cc1Cl)NC(C(Cl)Cl)NS2(=O)=O (stereo not drawn)
inactive: [1] | [3] | [5] | [18] | [6] | [7] | [8] | [9] | Aromatase (Homo sapiens) | [10]

c1ccc(CNc2ncnc3nc[nH]c23)cc1
active: [3] 48.6 µM
inactive: [1] | [4] | [5] | [18] | [6] | [7] | [8] | [9]

COc1ccc(OC)c(NC(=O)CC(C)=O)c1
inactive: [1] | [3] | [4] | [5] | [18] | [6] | [7] | [8] | [9]

CC(=O)c1ccc2c(c1)CCCC2
not listed: [1] | [11] | [12] | [13] | [15] | [17]
inactive: all other assays above
